Data from PubChem BioAssay (Tox21).
Values without a mark were called inactive. Inconclusive results are not listed. Where a call stands in place of a potency, no number is given. The source made the active and inactive calls. Unless noted, calls come from the whole dose curve; as a rule, active = well fitted curve in the direction sought with a large enough effect in the repeat runs; inconclusive = weak or mixed curves; inactive = no such curve, though single readings can be large; an effect the other way counts as inactive or inconclusive.

Columns and labels:
[1] = qHTS assay to identify small molecule agonists of H2AX (AID 1224845; active = well fitted activation curve with a large enough effect in the signal ratio in the repeat runs, not every such curve was filed as active; the % refers to the signal ratio)
How it was run: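 Phospho-H2AX Ser139 measured by HTRF (ex 320 nm; em 665 and 620 nm) after 24 hr antibody incubation. Compounds, 15 concentrations, 0.76% DMSO, were applied to CHO-K1 cells for 3hr at 37C before lysis.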

[2] = qHTS assay to identify small molecule agonists of the hypoxia (HIF-1) signaling pathway (AID 1224846; active = well fitted activation curve with a large enough effect in the signal ratio in the repeat runs, not every such curve was filed as active; the % refers to the signal ratio)
How it was run: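 Cell line: CellSensor HRE-bla ME-180; 2,000 cells/well; 0.5% dialyzed FBS; 5 h preincubation; DMSO compound pin transfer; 17 h, 37C, 5% CO2; CCF4-AM added; bla FRET signal scored for activation.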

[3] = qHTS assay to identify small molecule agonists of H2AX - cell viability counter screen (AID 1224847; calls by dose curve;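 note: wild-type CHO-K1 cells; top concentration of the series differs between compounds; nearly all actives have a fitted effect of over 30% in size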)
How it was run: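 After overnight plating of 1000 CHO-K1 cells per well, a 15-concentration compound series was applied for 3 hr at 37C. Luminescence from CellTiter-Glo, read following 30 min at room temperature, reflected cell viability.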

[4] = qHTS assay to identify small molecule antagonists of the estrogen related receptor (ERR) signaling pathway from Tox21 library (AID 1224848); note: nearly all actives have a fitted effect of over 50% in size; note: potency is the fitted concentration of half-maximal effect
How it was run: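 Reading was by luminescence 30 min after ONE-Glo addition. Before that, ERR cells at 2,000 per well had rested 6 h at 37 C/5% CO2 and then received pin-tooled compounds in DMSO for 18 h at 37 C.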

[5] = qHTS assay to identify small molecule agonists of the estrogen related receptor (ERR) signaling pathway from Tox21 library (AID 1224849; calls by dose curve; note: nearly all actives have a fitted effect of over 15% in size); conditions: ERR reporter cell line, ONE-Glo luciferase, 18 h; at 92.4 µM (top of the series) unless noted
How it was run: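 ERR cells, 6 h pre-incubation 37 C/5% CO2; cpd in DMSO pinned; 18 h 37 C; ONE-Glo added, 30 min RT; luminescence read. Agonist mode, qHTS.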

[6] = qHTS RealTime-Glo MT Cell Viability Assay in HepG2 cells - 24 hour (AID 1224867); note: nearly all actives have a fitted effect of over 50% in size
How it was run: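 Viability was tracked continuously by NanoLuc luminescence from prosubstrate reduced by living HepG2 cells, at successive time points over 40 h of compound exposure. Cells with reagent were preincubated 5 h at 37 °C before compound addition.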

[7] = qHTS RealTime-Glo MT Cell Viability Assay in HEK293 cells - 32 hour (AID 1224868); note: nearly all actives have a fitted effect of over 50% in size; note: potency is the fitted concentration of half-maximal effect; for activity change, negative = cytotoxic: top concentration of the series differs between compounds
How it was run: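 Viability tracked continuously by luminescence as live cells reduce a prosubstrate for NanoLuc; HEK293 cells preincubated 5 h, compound-treated at 37 C, and read at 0, 8, 16, 24, 32 and 40 h.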

[8] = A CellTox Green Cytotoxicity Assay to monitor cytotoxicity in HEK293 cells - 0 hour (AID 1224869); note: nearly all actives have a fitted effect of over 50% in size; note: potency is the fitted concentration of half-maximal effect
How it was run: (§1)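 Nonlytic real-time cytotoxicity: HEK293 + CellTox Green reagent plated, 5 h preincubation, pintool compound addition (23 nL in DMSO), 37 C for 40 h, fluorescence measured at successive time points.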

[9] = qHTS RealTime-Glo MT Cell Viability Assay in HepG2 cells - 40 hour (AID 1224870); note: nearly all actives have a fitted effect of over 50% in size
How it was run: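 Real-time viability: cells seeded at 600 per well together with NanoLuc and cell-permeant prosubstrate, compounds added after 5 h incubation. Luminescence tracked at 0, 8, 16, 24, 32 and 40 h of exposure.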

[10] = A CellTox Green Cytotoxicity Assay to monitor cytotoxicity in HEK293 cells - 40 hour (AID 1224871); note: nearly all actives have a fitted effect of over 45% in size; note: potency is the fitted concentration of half-maximal effect
How it was run: as §1

Row | SMILES | Potency [1] | outcome [2] | Potency [3] | Potency [4] | activity change, positive = activation [5] | Potency [6] | Potency [7] | Potency [8] | Potency [9] | Potency [10] | activation (H2AX phosphorylation) [1] | activation [2] | activity change, negative = cytotoxicity [3] | activity, negative = inhibition [4] | activity change, negative = cytotoxic [7] | cytotoxicity [8] | activity change, negative = cytotoxic [9] | cytotoxicity increase [10]
1 | OC/C(Br)=C(\Br)CO | inactive | inactive | inactive | inactive | 1.63% | inactive | inactive | inactive | inactive | inactive | – | – | – | – | – | – | – | –
2 | O=S1OCCO1 | inactive | inactive | inactive | inactive | 6.2% | inactive | inactive | inactive | inactive | inactive | – | – | – | – | – | – | – | –
3 | COc1cc2[nH]c(=O)[nH]c(=O)c2cc1OC | inactive | inactive | inactive | inactive | 2.16% [at 42.5 µM] | inactive | inactive | inactive | inactive | inactive | – | – | – | – | – | – | – | –
4 | CC1(C)O[C@@H]2C[C@H]3[C@@H]4CCC5=CC(=O)C=C[C@]5(C)[C@H]4[C@@H](O)C[C@]3(C)[C@]2(C(=O)CO)O1 | inactive | inactive | inactive | inactive | -2.7% [at 42.5 µM] | inactive | inactive | inactive | inactive | – | – | – | – | – | – | – | – | –
5 | CC1CC(O)CC(C)(C)C1 (stereo not given) | inactive | inactive | inactive | inactive | -6.05% | – | inactive | inactive | inactive | inactive | – | – | – | – | – | – | – | –
6 | CC1=CC(=O)CC(C)(C)C1(O)/C=C/C(C)=C\C(=O)O (stereo not given) | inactive | inactive | inactive | inactive | 4.36% | inactive | – | inactive | inactive | inactive | – | – | – | – | – | – | – | –
7 | O=Cc1c(Cl)cccc1Cl | inactive | inactive | inactive | inactive | 3.9% | inactive | inactive | inactive | inactive | inactive | – | – | – | – | – | – | – | –
8 | c1ccc(COCc2ccccc2)cc1 | inactive | inactive | inactive | inactive | 0.496% | – | inactive | inactive | – | – | – | – | – | – | – | – | – | –
9 | CN1C(=O)CC(C)(c2ccccc2)C1=O (stereo not given) | inactive | inactive | inactive | inactive | 2.7% [at 42.5 µM] | – | inactive | inactive | inactive | inactive | – | – | – | – | – | – | – | –
10 | COC(=O)c1cc(S(N)(=O)=O)ccc1OC | inactive | inactive | inactive | inactive | -0.548% [at 42.5 µM] | inactive | inactive | inactive | – | inactive | – | – | – | – | – | – | – | –
11 | CNC(=O)N(c1ccccc1)c1ccccc1 | inactive | inactive | inactive | inactive | -5.23% | inactive | inactive | inactive | inactive | inactive | – | – | – | – | – | – | – | –
12 | CC(C)(O)c1ccccc1CC[C@@H](SCC1(CC(=O)O)CC1)c1cccc(/C=C/c2ccc3ccc(Cl)cc3n2)c1 | inactive | inactive | inactive | inactive | 1.93% [at 42.5 µM] | inactive | inactive | inactive | inactive | inactive | – | – | – | – | – | – | – | –
13 | O=C(CCC1CCN(Cc2ccccc2)CC1)c1ccc2c(c1)NCCCC2 | inactive | inactive | inactive | 18.8 µM (active) | -36% [at 42.5 µM] | inactive | 8.49 µM (active) | inactive | inactive | – | – | – | – | – | – | – | – | –
14 | CCCCC(CC)CNCC(CC)CCCC (stereo not given) | inactive | inactive | inactive | inactive | 4.2% | inactive | inactive | inactive | inactive | inactive | – | – | – | – | – | – | – | –
15 | c1cnc2c(n1)CCCC2 | inactive | inactive | inactive | inactive | 3.42% | inactive | – | 43.6 µM (active) | inactive | 43.6 µM (active) | – | – | – | – | – | – | – | –
16 | CC1(C)C(=O)N(Br)C(=O)N1Cl | inactive | inactive | inactive | inactive | 1.48% | inactive | inactive | inactive | inactive | inactive | – | – | – | – | – | – | – | –
17 | Nc1ccc(S(=O)(=O)O)cc1 | inactive | inactive | inactive | inactive | 2.73% | inactive | inactive | inactive | inactive | inactive | – | – | – | – | – | – | – | –
18 | COc1cc2c(cc1OC)-c1cc(=Nc3c(C)cc(C)cc3C)n(C)c(=O)n1CC2 | inactive | inactive | inactive | 13.3 µM (active) | -48.8% [at 42.5 µM] | inactive | – | inactive | – | inactive | – | – | – | – | – | – | – | –
19 | [O]=[Bi] | – | – | – | – | -10.5% [at 8.39 µM] | – | – | – | – | – | -0.036% [at 14 µM] | 0% [at 7.01 µM] | 2.81% [at 14 µM] | -9.31% [at 8.39 µM] | 4.51% [at 6.97 µM] | -1.07% [at 6.97 µM] | 9.58% [at 6.97 µM] | -5.17% [at 6.97 µM]
20 | C=CC(C)(O)CCCC(C)CCCC(C)CCCC(C)C (stereo not given) | inactive | inactive | inactive | inactive | -0.948% | – | inactive | inactive | inactive | inactive | – | – | – | – | – | – | – | –
21 | O=C(/C=C/c1ccccc1)OCCCc1ccccc1 | inactive | inactive | inactive | inactive | – | inactive | inactive | inactive | inactive | inactive | – | – | – | – | – | – | – | –
